TDP1 block = TDP1 (human) enzyme inhibition; 350,000 compounds, 0.28% hits; Potency, µM (highest dose often 130 µM), actives largely listed as inhibitors; recombinant TDP1, AlphaScreen DNA substrate cleavage; also: nearly all actives have a fitted effect of over 40% in size
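Enzyme-compound mixtures sat 15 min at room temperature, followed by a 5 min reaction with 15 nM final substrate and 10 min with AlphaScreen beads. Recombinant human Tdp1 was used at 1 nM final.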
FEN1 inh-1 = human FEN1 inhibition; Potency, µM (series often up to 114 µM), usual class: inhibitors; Recombinant FEN1 flap cleavage, fluorescence, 15 min; P39748; 390,000 compounds, 0.35% hits; AID 588795; also: nearly all actives have a fitted effect of over 65% in size
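Steps: FEN1 (10 nM) dispensed; compound added by pin tool; 15 min at room temperature; substrate added to 50 nM final; reads at 0 min and 15 min; data normalized and fitted (four-parameter Hill).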
Pol beta inh = blocks human DNA polymerase beta activity. Potency, µM (series often up to 114 µM), usual class: inhibitors. Pol beta primer extension/strand displacement, fluorescence kinetic. P06746. 340,000 compounds, 1.3% hits
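Values derive from four-parameter Hill fits of normalized kinetic data: reads at 0 and 10 min following addition of 50 nM substrate to 10 nM Pol beta preincubated 15 min with compound.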
Pol eta inh-1 = blocks human DNA polymerase eta activity | AID 588591 | Potency, µM (series often up to 114 µM), actives largely listed as inhibitors | recombinant Pol eta, fluorescent DNA replication assay | 390,000 compounds, 1.2% hits
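Pol eta at 10 nM preincubated with compounds 15 min at room temperature; reaction started with fluorescent substrate (50 nM final) and read kinetically at 0 and 10 min.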
Pol kappa inh = DNA polymerase kappa (human) inhibition; purified Pol kappa, fluorescent DNA synthesis assay, 10 min; 400,000 compounds, 0.53% hits; Potency, µM (top dose mostly 107 µM), hits mostly inhibitors; Q9UBT6
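Inhibition of 10 nM Pol kappa is measured by a fluorescent read-out at 0 and 10 min following addition of 50 nM substrate (final), with a 15-min room-temperature compound preincubation.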
POLI inh = DNA polymerase iota (human) inhibition | Pol iota fluorescent replication assay, 10 min | Potency, µM (series often up to 115 µM), usual class: inhibitors | 390,000 compounds, 1% hits
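Fluorescent replication assay read twice, at 0 min and 10 min after adding 50 nM (final) substrate. Enzyme (10 nM) and compounds were first incubated 15 min at room temperature; enzyme-free buffer wells were negative controls.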
TbPGK inh = TbPGK inhibition, hit validation; shares compounds with Pol kappa inh; TbPGK coupled GAPDH assay, Kinase-Glo luminescence; Potency, µM (highest dose often 57.5 µM), actives largely listed as inhibitors; 500 compounds, 79% hits; AID 686980; also: nearly all actives have a fitted effect of over 65% in size
Target sequence (P07378 whole entry, looked up): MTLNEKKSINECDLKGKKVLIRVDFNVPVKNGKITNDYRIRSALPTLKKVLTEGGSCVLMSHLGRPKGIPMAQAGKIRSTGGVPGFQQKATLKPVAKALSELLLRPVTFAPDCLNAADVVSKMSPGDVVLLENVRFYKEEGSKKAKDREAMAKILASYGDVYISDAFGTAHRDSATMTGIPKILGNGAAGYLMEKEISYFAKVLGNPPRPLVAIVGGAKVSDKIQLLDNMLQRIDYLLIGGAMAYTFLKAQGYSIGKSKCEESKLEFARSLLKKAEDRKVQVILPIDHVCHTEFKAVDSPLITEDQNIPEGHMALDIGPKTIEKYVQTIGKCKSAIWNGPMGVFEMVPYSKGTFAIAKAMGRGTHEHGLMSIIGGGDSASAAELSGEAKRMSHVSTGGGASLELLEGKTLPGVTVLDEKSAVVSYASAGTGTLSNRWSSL
Pol iota confirm = Confirm cherry-picked inhibitors of human polymerase iota | Potency, µM, hits mostly inhibitors | shares compounds with Pol kappa inh | Pol iota primer extension, TAMRA/BHQ fluorescence | 1,500 compounds, 77% hits
Pol eta inh-2 = Pol eta (human) inhibition, cherry-pick confirmation | shares compounds with Pol eta inh-1 | Pol eta primer extension, TAMRA/BHQ fluorescence, 10 min | Potency, µM, usual class: inhibitors | 2,600 compounds, 64% hits | AID 720502
FEN1 inh-2 = confirmation of human FEN1 inhibitors | FEN1 flap cleavage, TAMRA/BHQ2 fluorogenic DNA substrate | shares compounds with FEN1 inh-1 | Potency, µM, hits mostly inhibitors | 880 compounds, 79% hits; also: nearly all actives have a fitted effect of over 60% in size
Of the large screens only hits and unclear results are named; the others gave an inactive call (follow-up assays come after a bar, where shown). Compounds with a hit are over-represented: about 2.4% of the library has one in this group of screens. Calls follow the shape of the dose curve; as a rule, active = well fitted curve in the direction sought with a large enough effect; inconclusive = small, poorly fitted or top-dose-only effect, or another doubt; inactive = no such curve, though single readings can be large; an effect the other way counts as inactive or inconclusive.

COC(=O)/C=c1/sc2nc3ccccc3n2c1=O	POLI inh inconclusive
Cc1cc2c(s1)c(/C=N/O)c(C(=O)NCc1ccccc1F)n2C	none (no result: FEN1 inh-1, Pol beta inh, Pol eta inh-1, Pol kappa inh, POLI inh)
O=c1nc2c(O)cccn2c2c1c(=O)[nH]c1ccccc12	FEN1 inh-1 56µM, Pol beta inh inconclusive, Pol eta inh-1 inconclusive, Pol kappa inh inconclusive, POLI inh inconclusive | Pol iota confirm 42 | FEN1 inh-2 34
COc1cc2[nH]c(=O)n(Cc3ccc(C(=O)N4CCN(c5cc(Cl)ccc5C)CC4)cc3)c(=O)c2cc1OC	POLI inh inconclusive
CC1=NN2C(=N)/C(=C\c3cc(C)n(-c4ccc(C)cc4)c3C)C(=O)N=C2S1	none
Cc1cc(C)cc(NC(=O)CN2C(=O)CSc3ccc(S(=O)(=O)N(C)C)cc32)c1	none
O=C1CCCC2=C1C(c1ccco1)Nc1ccc3ccccc3c12 (stereo not given)	TDP1 block inconclusive, FEN1 inh-1 50µM, Pol beta inh 6.3µM, Pol eta inh-1 2µM, Pol kappa inh 28µM, POLI inh 6.3µM | TbPGK inh 15µM | Pol iota confirm 7.5 | Pol eta inh-2 19 | FEN1 inh-2 76
Cc1ccc(NC(=O)Nc2ccc(S(N)(=O)=O)cc2)cc1	none
CC(/C=C/c1ccco1)=N/NC(=O)c1ccccc1Cl	Pol eta inh-1 inconclusive
O=C(NCc1ccccc1)c1ccc(NC(=O)C2CCCC2)cc1	none (no result: TDP1 block, Pol beta inh) | TbPGK inh inactive
Cc1ccc(NC(=O)CN2C(=O)S/C(=C\c3cc(Cl)c(OCC(=O)O)c(Cl)c3)C2=O)cc1	FEN1 inh-1 45µM, Pol beta inh 40µM, Pol eta inh-1 25µM, POLI inh inconclusive (no result: TDP1 block) | TbPGK inh 5.8µM | Pol iota confirm 42 | Pol eta inh-2 48 | FEN1 inh-2 76
CC1=C(C#N)c2nc(N)c(C#N)c(C)c2/C1=C\c1ccc(-c2ccccc2C(=O)O)o1	FEN1 inh-1 40µM, Pol beta inh 10µM, Pol eta inh-1 7.9µM, Pol kappa inh 22µM, POLI inh inconclusive (no result: TDP1 block) | Pol iota confirm 42 | Pol eta inh-2 27 | FEN1 inh-2 48
CCN(CC)CCCNc1ccc2ncn3c4ccc(O)cc4c(=O)c1c23	FEN1 inh-1 10µM, Pol eta inh-1 inconclusive, Pol kappa inh 79µM, POLI inh inconclusive (no result: TDP1 block, Pol beta inh) | Pol iota confirm 42 | FEN1 inh-2 8.5
O=C(N/N=C/C=C\c1ccccc1[N+](=O)[O-])c1cccs1	none
CN(C)CCCNC(=O)c1ccc(-c2cc(O)c3ncccc3c2)cc1	FEN1 inh-1 50µM (no result: Pol beta inh) | Pol iota confirm 47 | Pol eta inh-2 inconclusive | FEN1 inh-2 inconclusive
COC(=O)c1cc(NS(=O)(=O)c2cc(Br)cc3c2N(C(C)=O)CC3)cc(C(=O)OC)c1	Pol beta inh inconclusive
CCOC(=O)c1ccc(NC(=O)CC(C)n2nc(C)cc2C)cc1 (stereo not given)	none
CC1=C(C(=O)O)N2C(=O)[C@@H](NC(=O)[C@H](N)c3ccc(O)cc3)[C@H]2SC1	none (no result: TDP1 block, Pol beta inh)
CN(c1ccccc1)c1ccc(/C=C(/CCC(=O)O)c2nc3ccccc3s2)cc1[N+](=O)[O-]	FEN1 inh-1 50µM, Pol eta inh-1 20µM, Pol kappa inh 32µM, POLI inh 18µM (no result: TDP1 block, Pol beta inh) | Pol iota confirm 47 | Pol eta inh-2 67 | FEN1 inh-2 67
COc1cc(C)c2c(c1C=O)Oc1c(c(C)c(O)c3c1C(O)OC3=O)OC2=O (stereo not given)	FEN1 inh-1 inconclusive, Pol beta inh 7.9µM, Pol eta inh-1 16µM, Pol kappa inh 22µM, POLI inh 45µM (no result: TDP1 block) | TbPGK inh 4.6µM | Pol iota confirm 42 | Pol eta inh-2 21 | FEN1 inh-2 76
Cc1cccc2cc(C(c3nnnn3C(C)(C)C)N(Cc3ccco3)CC3CCCO3)c(=O)[nH]c12 (stereo not given)	FEN1 inh-1 inconclusive, Pol beta inh 32µM, Pol eta inh-1 7.9µM, Pol kappa inh 45µM, POLI inh 16µM (no result: TDP1 block) | TbPGK inh 1.8µM | Pol iota confirm 17 | Pol eta inh-2 19 | FEN1 inh-2 27
COc1cccc(NS(=O)(=O)c2ccc3c(c2)C2C=CCC2C(c2ccc(C(=O)O)cc2)N3)c1 (stereo not given)	FEN1 inh-1 35µM, Pol beta inh inconclusive, Pol eta inh-1 3.2µM, Pol kappa inh 16µM, POLI inh 20µM | Pol iota confirm 38 | Pol eta inh-2 27 | FEN1 inh-2 30
CCOC(=O)c1cccc(S(=O)(=O)N2CCOCC2)c1	none (no result: TDP1 block)
O=C(COC(=O)c1ccc([N+](=O)[O-])o1)NC1CCCCC1	FEN1 inh-1 inconclusive, Pol eta inh-1 inconclusive, POLI inh 79µM (no result: Pol beta inh) | Pol iota confirm inconclusive | Pol eta inh-2 inconclusive | FEN1 inh-2 6.7
COCCNC(=O)CN1C(=O)c2cccnc2Sc2ccccc21	none
CCCN1CNc2c(c(=O)[nH]c(=S)n2CCc2ccccc2OC)C1	none (no result: Pol beta inh, Pol eta inh-1)
COc1cc(/C=C2\CC/C(=C\c3cc(OC)c(O)c(OC)c3)C2=O)cc(OC)c1O	FEN1 inh-1 6.3µM, Pol beta inh 4.5µM, Pol eta inh-1 1.8µM, Pol kappa inh 10µM, POLI inh 2.8µM | Pol iota confirm 27 | Pol eta inh-2 9.5 | FEN1 inh-2 8.5
Nc1cc(S(=O)(=O)O)cc([N+](=O)[O-])c1O	FEN1 inh-1 inconclusive, Pol eta inh-1 4.5µM, Pol kappa inh 28µM, POLI inh 7.9µM | TbPGK inh 2.9µM | Pol iota confirm 8.4 | Pol eta inh-2 5.4 | FEN1 inh-2 inconclusive
O=C(O)CCNc1ccc(NCCC(=O)O)c2c1C(=O)c1ccccc1C2=O	FEN1 inh-1 18µM, Pol beta inh 13µM, Pol eta inh-1 4.5µM, Pol kappa inh 22µM, POLI inh 13µM (no result: TDP1 block) | TbPGK inh 16µM | Pol iota confirm 19 | Pol eta inh-2 11 | FEN1 inh-2 38
COCCN=c1scc(-c2ccco2)n1/N=C/c1ccc(O)c(O)c1O	FEN1 inh-1 35µM, Pol beta inh 2.8µM, Pol eta inh-1 4.5µM, POLI inh 2µM | Pol iota confirm 11 | Pol eta inh-2 9.5 | FEN1 inh-2 inconclusive
CC1CCc2c(sc(NC(=O)C3CCCO3)c2C#N)C1 (stereo not given)	none

Source: PubChem BioAssay (National Center for Advancing Translational Sciences (NCATS))
